Each structure is given as a SMILES string. “And” between values parts separate entries of the source, which are not always exact repeats. Equal entries are not always repeated. The source made the active and inactive calls. No rule for the calls is given here.

In the assay the target is Serine/threonine-protein kinase PLK1 (Homo sapiens) (UniProt P53350). Description: Plk1 polo box domain binding inhibitors, SAR follow-up, biochemical, fluorescence polarization, purchased analogs (AID 1053). The conditions noted are these: Plk1 PBD fluorescence polarization peptide binding; at 20 µM; active compounds read high. (In general: Fluorescence polarisation rises when a labelled molecule tumbles more slowly, as on binding a larger partner.)
Chain of Serine/threonine-protein kinase PLK1 (Homo sapiens) (P53350 whole entry, looked up, the tested form may be a part): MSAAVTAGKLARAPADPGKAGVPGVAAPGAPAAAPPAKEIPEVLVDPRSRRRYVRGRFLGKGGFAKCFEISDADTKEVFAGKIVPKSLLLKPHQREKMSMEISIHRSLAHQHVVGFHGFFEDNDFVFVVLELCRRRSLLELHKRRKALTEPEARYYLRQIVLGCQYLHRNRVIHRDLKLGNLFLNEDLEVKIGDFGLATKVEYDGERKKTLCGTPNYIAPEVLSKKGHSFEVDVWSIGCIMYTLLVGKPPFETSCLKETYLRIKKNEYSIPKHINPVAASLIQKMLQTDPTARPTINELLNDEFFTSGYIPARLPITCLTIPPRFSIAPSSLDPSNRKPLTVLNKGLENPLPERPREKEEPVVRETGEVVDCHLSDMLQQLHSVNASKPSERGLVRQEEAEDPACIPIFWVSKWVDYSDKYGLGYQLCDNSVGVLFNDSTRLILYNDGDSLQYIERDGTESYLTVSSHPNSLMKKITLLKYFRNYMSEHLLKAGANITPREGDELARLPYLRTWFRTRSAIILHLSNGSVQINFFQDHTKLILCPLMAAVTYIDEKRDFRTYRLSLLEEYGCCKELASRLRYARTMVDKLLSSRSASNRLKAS
Turning to `CCOC(=O)c1ccc(NC(=O)C2C3CCC(C3)C2C(=O)O)cc1` (stereo unspecified), the inhibition was -61.5% (inactive). In the case of `CCOC(=O)c1ccc(NC(=O)C23CC4CC(CC(C4)C2)C3)cc1` it was -35.4% (inactive); in that of `CCCCCC(=O)N(CN1C(=O)c2ccccc2C1=O)c1cccc(C(=O)O)c1`, -10.1% (inactive); in that of `Cn1c(=O)[nH]c(=O)c2nc(-c3ccccc3)c(-c3ccccc3)nc21`, -33.3% (inactive). Turning to `CCOC(=O)c1ccc(N=Cc2c(O)n(-c3cccc(OC)c3)c(=O)[nH]c2=O)cc1`, the inhibition was -40.6% (inactive). The same measure for `CCOC(=O)c1ccc(NC(=O)C2CC(=O)NC(=NC)S2)cc1` (stereo unspecified): -37.5% (inactive); for `CCCOC(=O)c1ccc(NC(=O)c2c(F)c(F)c(F)c(F)c2F)cc1`: -41.6% (inactive); for `Cc1ccccc1-c1nc2c(=O)n(C)c(=O)nc-2n(C)n1`: 36.2% (inactive) and 24.8% (inactive). The same measure for `CCOC(=O)c1ccc(N=Cc2c(O)[nH]c(=O)[nH]c2=O)cc1`: 49.9% (inactive). Regarding `COc1ccc(N(/C=C2\Sc3ccccc3C2=O)C(C)=O)cc1`, the inhibition was -312% (inactive).

In the case of `CC(=O)N(/C=C1\Sc2ccccc2C1=O)c1cc(C(F)(F)F)ccc1Cl`, the inhibition was -73.4% (inactive) and -36.2% (inactive). The same measure for `CCOC(=O)c1ccc(N=Cc2c(O)n(-c3ccc(OCC)cc3)c(=O)[nH]c2=O)cc1`: -112% (inactive); for `CC(=O)Oc1ccccc1N(/C=C1\Sc2ccccc2C1=O)C(C)=O`: -254% (inactive) and -278% (inactive). In the case of `CC(=O)N(CN1C(=O)c2ccccc2C1=O)c1ccc(Cl)c(Cl)c1` it was -88.3% (inactive).

As for `CC(=O)N(/N=C1\Sc2ccccc2C1=O)c1cc(C)ccc1C`, the inhibition was 33% (inactive). The same measure for `O=c1[nH]c2c(c(O)c1-c1ccccc1)c(=O)n(-c1ccccc1)c(=O)n2-c1ccccc1`: -40.4% (inactive); for `CCOC(=O)c1ccc(NC(=O)c2ccc3snnc3c2)cc1`: -21.6% (inactive) and -22.3% (inactive). In the case of `Cn1c(=O)c2nc(-c3ccccc3)c(=O)n(C)c2n(C)c1=O` it was -37.8% (inactive); in that of `CC(=O)N(CN1C(=O)c2ccccc2C1=O)c1cccc(F)c1`, -51.8% (inactive). The same measure for `CCCOC(=O)c1ccc(NC(=O)c2ccc(OC)c([N+](=O)[O-])c2)cc1`: -17.9% (inactive); for `COC(=O)c1ccc(NC(=O)c2cc(-c3ccc(C)o3)nc3ccccc23)cc1`: 25.4% (inactive); for `CC(=O)N(/C=C1\Sc2ccccc2C1=O)c1ccc(C)c(C)c1`: -217% (inactive). In the case of `CC(=O)N(CN1C(=O)c2ccccc2C1=O)c1ccc(C)c(Cl)c1`, the inhibition was -39.1% (inactive).

Take `CC(=O)N(/N=C1\Sc2ccccc2C1=O)c1cccc(Br)c1`: the inhibition is 20.2% (inactive). The same measure for `COc1ccccc1N(/N=C1\Sc2ccccc2C1=O)C(C)=O`: 6.58% (inactive); for `CCOC(=O)c1ccc(NC(=O)c2cc3ccccc3c(=O)o2)cc1`: -35.6% (inactive). Turning to `CCN(CC)CCOC(=O)c1ccc(N=Cc2c(O)n(Cc3ccccc3)c(=O)[nH]c2=O)cc1`, the inhibition was -220% (inactive). The same measure for `CCn1nc(-c2ccc(C(=O)OC)cc2)nc2c(=O)n(C)c(=O)nc1-2`: -9.29% (inactive).

Consider `CCOC(=O)c1ccc(NC(=O)C2COc3ccccc3O2)cc1` (stereo unspecified), for which the inhibition was -40.6% (inactive).

As for `CCOC(=O)N1CCN(c2cc3nccnc3cc2F)CC1`, the inhibition is -52.1% (inactive).

Regarding `CCn1nc(-c2ccc(C(F)(F)F)cc2)nc2c(=O)n(C)c(=O)nc1-2`, the inhibition is 10.8% (inactive). `CC1CN(c2cc3nccnc3cc2F)CC(C)O1` (stereo unspecified): the inhibition is -46.8% (inactive). In the case of `CCOC(=O)c1ccc(NC(=O)c2ccc3nc(N)sc3c2)cc1` it was -36.9% (inactive); in that of `CC(=O)N(CN1C(=O)c2ccccc2C1=O)c1ccc2ccccc2c1`, -49.2% (inactive).

For the molecule `COc1cc(C=C2C(=O)NC(=O)NC2=O)ccc1OCc1ccc(Cl)cc1Cl`, the inhibition is -58.1% (inactive). The same measure for `CCOC(=O)c1ccc(NC(=O)C2Cc3ccccc3C(=O)O2)cc1` (stereo unspecified): -59.4% (inactive).

By inhibition is commonly meant the change of the read-out against control, counted positive when it falls.

(Values after PubChem BioAssay AID1053 (University of Pittsburgh Molecular Library Screening Center, 2008).)
